Laboratory results published in PubChem BioAssay (NCATS).
Values joined by “and” are separate entries in the source; they are usually repeats but may differ in a detail not shown here. Equal values may be shown once. Records with an inconclusive call do not appear. Active and inactive are the calls of the source. Calls follow the shape of the dose curve; as a rule, active = well fitted curve in the direction sought with a large enough effect; inconclusive = small, poorly fitted or top-dose-only effect, or another doubt; inactive = no such curve, though single readings can be large; an effect the other way counts as inactive or inconclusive.

Experiments:
[1] = molecular target: Cellular tumor antigen p53 (Homo sapiens) (UniProt P04637); assay: Primary qHTS for small molecule compounds that upregulate eGFP-tagged delta133p53alpha (in N-terminal) cells. (AID 2060322); conditions: NCI-H358 eGFP-delta133p53alpha fluorescence, 24 h; activation: stronger effect = higher value; also: nearly all actives have a fitted effect of over 75% in size; also: potency is read from the fitted curve at half-maximal effect;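 as to activation: cells pre-induced with doxycycline then dosed without doxycycline; 0% = DMSO vehicle and 100% = reference activator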
Procedure, shortened: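 NCI-H358 cells pre-induced 24 h with 10 ng/ml doxycycline for eGFP-delta133p53alpha, plated dox-free and exposed 24 h at 37C to titrated compounds. Fixed, Hoechst-stained; gated GFP peak intensity by laser scanning cytometry, normalized to DMSO (0%) and 57.5 uM 5-azacytidine (100%).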

[2] = molecular target: Retinaldehyde dehydrogenase 3 (Homo sapiens) (UniProt P47895); assay: qHTS for Inhibitors of the Aldehyde Dehydrogenase Family (ALDH1A3) Primary screen (AID 2061315); conditions: ALDH inhibition qHTS; series mostly up to 56 µM;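 also: plate controls were DMSO vehicle for no effect and reference inhibitor for full effect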
[3] = BET inhibitor-based combinations targeting novel dependencies in MECOM-rearranged (r) AML: OCI-AML3 cell line (AID 2202232); conditions: CellTiter-Glo luminescence, 48 h; Potency: OCI-AML3 viability; series mostly up to 46 µM; also: nearly all actives have a fitted effect of over 35% in size; also: potency is read from the fitted curve at half-maximal effect
Procedure, shortened: (§1)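 500 cells/well; 11-pt dose curve; 48 h, standard incubator; CellTiter-Glo luminescence after 15 min RT; DMSO/empty-well normalization; AUC plus Z-AUC (mean-centered within each line).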

[4] = BET inhibitor-based combinations targeting novel dependencies in MECOM-rearranged (r) AML: MV-4-11 cell line (AID 2202233); conditions: MV-4-11 AML viability, CellTiter-Glo luminescence, 48 h; series mostly up to 46 µM; also: nearly all actives have a fitted effect of over 45% in size; also: potency is read from the fitted curve at half-maximal effect
Procedure, shortened: (§2)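 Cells were plated at 500 per well and exposed to each drug across an 11-point dose range for 48 hr at standard incubator conditions. Viability was read by CellTiter-Glo luminescence, and activity was expressed as AUC and per-cell-line Z-transformed AUC.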

[5] = BET inhibitor-based combinations targeting novel dependencies in MECOM-rearranged (r) AML: UCSD-AML1 cell line (AID 2202235); conditions: UCSD-AML1 AML cells viability, CellTiter-Glo, 48 h; series mostly up to 46 µM; also: nearly all actives have a fitted effect of over 40% in size; also: potency is read from the fitted curve at half-maximal effect
Procedure, shortened: as §2

[6] = BET inhibitor-based combinations targeting novel dependencies in MECOM-rearranged (r) AML: SET-2 cell line (AID 2202231); conditions: SET-2 AML cells viability, CellTiter-Glo luminescence, 48 h; viability: stronger effect = lower value, concentration not given here; also: nearly all actives have a fitted effect of over 35% in size; also: potency is read from the fitted curve at half-maximal effect;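 as to viability: plate controls were DMSO treated cells for no effect and wells without cells for full effect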
Procedure, shortened: as §1

[7] = BET inhibitor-based combinations targeting novel dependencies in MECOM-rearranged (r) AML: HNT-34 cell line (AID 2202234); conditions: HNT-34 AML viability, CellTiter-Glo luminescence, 48 h; series mostly up to 46 µM; also: nearly all actives have a fitted effect of over 35% in size; also: potency is read from the fitted curve at half-maximal effect
Procedure, shortened: as §2

[8] = BET inhibitor-based combinations targeting novel dependencies in MECOM-rearranged (r) AML: AML-194 cell line (AID 2202237;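 also: plate controls were vehicle wells for no effect and wells without cells for full effect; nearly all actives have a fitted effect of over 40% in size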); conditions: AML-194 (MECOM-r AML) viability, CellTiter-Glo, 48 h; series mostly up to 46 µM
Procedure, shortened: as §1

[9] = BET inhibitor-based combinations targeting novel dependencies in MECOM-rearranged (r) AML: AML-191 cell line (AID 2202236; also: nearly all actives have a fitted effect of over 35% in size; also: potency is read from the fitted curve at half-maximal effect); conditions: AML-191 viability, CellTiter-Glo luminescence, 48 h; series mostly up to 46 µM
Procedure, shortened: as §1

Cellular tumor antigen p53 (Homo sapiens), sequence (P04637 whole entry, looked up): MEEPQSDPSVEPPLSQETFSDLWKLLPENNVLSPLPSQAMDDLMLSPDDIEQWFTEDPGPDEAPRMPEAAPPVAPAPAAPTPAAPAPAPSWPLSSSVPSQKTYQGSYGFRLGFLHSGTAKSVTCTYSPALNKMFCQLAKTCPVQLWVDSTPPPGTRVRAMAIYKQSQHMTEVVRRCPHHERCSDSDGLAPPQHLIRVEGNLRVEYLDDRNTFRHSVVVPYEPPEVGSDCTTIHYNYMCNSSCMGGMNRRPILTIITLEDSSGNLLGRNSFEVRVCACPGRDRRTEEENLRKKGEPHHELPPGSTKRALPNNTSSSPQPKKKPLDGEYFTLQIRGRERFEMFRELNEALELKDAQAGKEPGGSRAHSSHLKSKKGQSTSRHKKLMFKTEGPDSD

COc1ccc(-c2nc3ccc(C4=NNC(=O)CC4C)cc3[nH]2)cc1 (stereo not given)
inactive: activation [1] 15.8% | Potency [2]
active: Potency [3] 18.6 µM | Potency [4] 11.8 µM | Potency [5] 11.8 µM

CC(C)c1ccc2oc3nc(N)c(C(=O)O)cc3c(=O)c2c1
active: Potency [3] 14.8 µM
inactive: activation [1] 16.6% and 7.34% | viability [6] 106%

C[C@@H]1O[C@@H](O[C@@H]2\C=C/C=C\C=C/C=C\C[C@H](C)OC(=O)/C=C\[C@H]3O[C@@H]3C[C@H](O)C[C@]3(O)C[C@@H](O)[C@@H](C(=O)O)[C@H](C2)O3)[C@H](O)[C@H](N)[C@@H]1O
inactive: activation [1] 17.7% | Potency [2] | Potency [3] | Potency [4] | Potency [7] | Potency [5] | Potency [8]

NC(=O)Nc1cc(-c2ccc(CN3CCOCC3)cc2)sc1C(N)=O
active: Potency [6] 10.5 µM | Potency [3] 0.934 µM | Potency [4] 0.332 µM | Potency [7] 1.18 µM | Potency [5] 1.32 µM | Potency [9] 2.63 µM
inactive: activation [1] 3%

C[C@H](Nc1ncnc2nc[nH]c12)c1cc2ccc(F)cc2nc1-c1ccccn1
active: Potency [9] 18.6 µM
inactive: activation [1] 5% | Potency [2]

CCC(=O)O[C@]1(C(=O)SCF)[C@H](C)C[C@H]2[C@@H]3C[C@H](F)C4=CC(=O)C=C[C@]4(C)[C@@]3(F)[C@@H](O)C[C@@]21C
inactive: activation [1] 17.6% and 0.401% | viability [6] 114% | Potency [3] | Potency [4] | Potency [7] | Potency [5] | Potency [9]

Nc1cc(C(Cl)=C(Cl)Cl)c(S(N)(=O)=O)cc1S(N)(=O)=O
inactive: activation [1] 44.6% | viability [6] 111% | Potency [3] | Potency [4] | Potency [7] | Potency [5] | Potency [9]

CC(=O)OCC(=O)[C@@]12N=C(C)O[C@@H]1C[C@H]1[C@@H]3CCC4=CC(=O)C=C[C@]4(C)[C@H]3[C@@H](O)C[C@@]12C
inactive: activation [1] -1.69% | viability [6] 113% | Potency [3] | Potency [4] | Potency [7] | Potency [5]

Cc1cc(NC(=O)Nc2ccc(N(C)C)cc2)c2cc(F)cc(F)c2n1
active: Potency [3] 8.11 µM
inactive: activation [1] -0.105% | viability [6] 94.3%

O=C(Nc1c(Cl)cncc1Cl)c1ccc(OC(F)F)c(OCC2CC2)c1
inactive: activation [1] -4.21% | viability [6] 98.8% | Potency [3] | Potency [4] | Potency [7] | Potency [5] | Potency [9]

CC(C)[C@H](N)C(=O)OCCOCn1cnc2c(=O)[nH]c(N)nc21
inactive: activation [1] -14.1% and 18.6% | viability [6] 92.3% | Potency [3] | Potency [4] | Potency [7] | Potency [5] | Potency [9]

CCc1c2c(nc3ccc(OC(=O)N4CCC(N5CCCCC5)CC4)cc13)-c1cc3c(c(=O)n1C2)COC(=O)[C@]3(O)CC
inactive: activation [1] 14.2%
active: Potency [6] 0.372 µM | Potency [3] 0.186 µM | Potency [4] 0.166 µM | Potency [7] 0.105 µM | Potency [5] 0.209 µM

CC(C)NC[C@@H](C(=O)N1CCN(c2ncnc3c2[C@H](C)C[C@H]3O)CC1)c1ccc(Cl)cc1
active: Potency [1] 34.3 µM
inactive: viability [6] 102%

CC[C@H](Nc1ncnc2nc[nH]c12)c1nc2cccc(F)c2c(=O)n1-c1ccccc1
inactive: activation [1] 21.6% and 7.67% | Potency [2] | viability [6] 94.4%
active: Potency [3] 4.68 µM | Potency [5] 5.9 µM

NC(=O)Nc1sc(-c2ccc(F)cc2)cc1C(N)=O
active: Potency [6] 5.9 µM | Potency [3] 2.35 µM | Potency [4] 1.86 µM | Potency [7] 1.66 µM | Potency [5] 1.86 µM | Potency [9] 1.86 µM
inactive: activation [1] -16.3%

C[C@H]1COC2=C1C(=O)C(=O)c1c2ccc2c1CCCC2(C)C
inactive: activation [1] -1.94%
active: Potency [6] 20.9 µM | Potency [3] 20.9 µM | Potency [4] 13.2 µM

CC(C)C[C@@H](N)[C@H](O)C(=O)N[C@H](C(=O)N[C@H](C(=O)N[C@@H](CC(=O)O)C(=O)O)C(C)C)C(C)C
inactive: activation [1] -3.94% | viability [6] 110% | Potency [3] | Potency [4] | Potency [7] | Potency [5]

CN(c1ncccc1CNc1nc(Nc2ccc3c(c2)CC(=O)N3)ncc1C(F)(F)F)S(C)(=O)=O
active: Potency [1] 24.3 µM | Potency [6] 6.61 µM | Potency [3] 6.61 µM | Potency [4] 0.833 µM | Potency [7] 5.25 µM | Potency [5] 5.9 µM | Potency [9] 4.68 µM

O=C1[C@H](Cc2ccc(O)cc2)N2C(=O)CCN(C(=O)NCc3ccccc3)[C@H]2CN1Cc1cccc2ccccc12
inactive: activation [1] 18.1%
active: Potency [6] 11.8 µM | Potency [3] 9.34 µM | Potency [4] 9.34 µM | Potency [7] 5.25 µM | Potency [5] 9.34 µM
